# HSF1 activator – HSF-1 activators, primary screen, NIH3T3-HGL cells, MG132 stress, luminescence, single point | activation, % at 9 µM | AID 504408, 2011 | actives 1.7% (n = 300,000) | NIH3T3-HGL HSF-1 luciferase reporter, 8 h; 100% = twice DMSO control signal;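 active = mean replicate activation of at least 50% with a set share of replicates each reaching 50%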;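 note: 0% = median of the neutral control wells and 100% = twice that signal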
# S1P4 agonist – S1P4 receptor agonists, primary screen, cell-based; activation, % at 4.98 µM; actives 0.35% (n = 220,000); Sphingosine 1-phosphate receptor 4 (Homo sapiens), O95977; S1P4-expressing cell line, agonist reporter assay; in the data active = activation above about 11%;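 note: 0% = DMSO vehicle and 100% = reference agonist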
# Target sequence (O95977 whole entry, looked up): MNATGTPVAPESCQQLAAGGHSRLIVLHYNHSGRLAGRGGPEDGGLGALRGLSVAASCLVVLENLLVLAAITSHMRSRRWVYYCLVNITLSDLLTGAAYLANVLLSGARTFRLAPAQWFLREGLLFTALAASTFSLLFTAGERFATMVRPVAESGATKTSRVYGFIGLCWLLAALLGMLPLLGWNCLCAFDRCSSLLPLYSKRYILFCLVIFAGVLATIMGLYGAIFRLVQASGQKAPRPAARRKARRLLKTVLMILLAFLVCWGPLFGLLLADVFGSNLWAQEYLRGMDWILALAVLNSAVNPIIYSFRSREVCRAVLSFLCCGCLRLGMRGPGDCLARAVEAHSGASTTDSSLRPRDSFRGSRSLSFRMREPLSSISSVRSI
# S1P4 antag – S1P4 receptor antagonists, primary screen, cell-based. actives 0.26% (n = 220,000). inhibition, % at 4.98 µM. S1P4-expressing cells, antagonist mode, reporter read-out. Sphingosine 1-phosphate receptor 4 (Homo sapiens), O95977. AID 1510, 2009; in the data active = inhibition above about 29%;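 note: 0% = wells stimulated with agonist and 100% = vehicle wells without agonist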
# S1P3 antagonist – S1P3 receptor antagonists, primary screen, cell-based | Sphingosine 1-phosphate receptor 3 (Homo sapiens), Q99500 | CHO S1P3 NFAT-BLA reporter, FRET fluorescence, antagonist mode | inhibition, % at 4.98 µM | actives 0.27% (n = 170,000) | AID 485, 2006;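 active = inhibition above the plate cutoff, the mean inhibition of test wells on that plate plus 3 SD, cut at about 28% in these data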;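 note: cells challenged with S1P at its EC80 of 0.8 µM; blue over green emission ratio from cleaved BLA substrate after 4 h stimulation; 0% = S1P-stimulated wells and 100% = unstimulated DMSO-only wells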
# HSF1 inh – HSF1 inhibitors in luciferase reporter cells, primary screen, cell-based, NIH3T3, luminescence; NIH3T3-HGL HSE-luciferase, MG132-induced, luminescence 8 h; hits give low values; activity change, negative = inhibition, % at 7.5 µM (by protocol); actives 0.77% (n = 300,000); AID 2098, 2009;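 active = more than half of replicate wells show activity change below -50%, luminescence cut by over half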;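 note: luciferase reports HSF-1 transcriptional activity via heat shock element; 0% = median of DMSO wells and -100% = zero luminescence signal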
# Hsp70 act – Hsp70 transcriptional activators, primary screen, cell-based, HeLa, Hsp70 promoter luciferase, luminescence, 10 µM | HeLa Hsp70 promoter luciferase reporter; scaled: vehicle 0, proteasome-inhibitor control 100% | activation, % at 10 µM | actives 0.04% (n = 200,000);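 active = activation above the mean across all tested compounds plus 3 SD, cutoff set per campaign, cut at about 5.5% in these data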;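 note: 100% = MG132 at 30 µM as the positive control and 0% = DMSO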
# * = called active by the depositor; . = no result shown. This is a sample that favours compounds with a hit; in the whole collection about 2.9% have one here.
SMILES,HSF1 activator,S1P4 agonist,S1P4 antag,S1P3 antagonist,HSF1 inh,Hsp70 act
COC(=O)c1ccc(COc2ccccc2/C=C(\C#N)C(=O)Nc2ccc(C)cc2C)cc1,7,0,-9,-13,8,0
CCCC(C)NC(=O)CN1C(=O)c2cccc3cccc1c23 (stereo unspecified),-2,.,.,.,-7,.
O=CC1=C(c2ccccc2)Oc2ccccc2O1,23,.,.,.,15,.
O=C(NCCCn1ccnc1)c1cc(-c2cccc(O)c2)on1,1,-2,14,-11,-1,.
CCc1nnc(NS(=O)(=O)c2ccc(N=CC3=C(O)CC(C)(C)CC3=O)cc2)s1,11,0,2,3,-1,0
Cc1ccccc1NC(=O)C(=Cc1ccc(C(=O)O)cc1)C(=O)Nc1ccccc1C,146*,0,5,-11,85,0
C/C(=N/NC(=O)CNC(=O)c1ccccn1)c1ccc([N+](=O)[O-])cc1,-85,-1,3,0,-81*,0
O=C(CCC(=O)N1CCN(c2ccc(O)cc2)CC1)c1ccc(Br)cc1,91*,1,-3,10,40,.
Oc1c(Cl)cc(Cl)cc1/C=N/NC(=S)NC1CC2C=CC1C2 (stereo unspecified),52*,4,24,6,12,.
O=C(COC(=O)c1ccc[nH]c1=O)NCCc1ccc(Cl)cc1Cl,28,1,0,-6,18,.
COC(=O)c1c(C)[nH]c(C(=O)CSc2ccc(Cl)cc2)c1C,91*,-1,-1,.,55,0
CCc1cc2c(=O)c(-c3ccc4c(c3)OCCO4)coc2cc1OS(C)(=O)=O,56*,2,-5,17,28,0
O=C(Oc1ccccc1/C=C\C(=O)c1cc2ccccc2o1)c1ccccc1,366*,0,2,2,289,0
C/C(=N\NC(=O)c1nnn(-c2nonc2N)c1CSc1ccc(Cl)cc1)c1ccco1,38,.,.,.,13,.
CC(=O)c1ccc(N(C(=O)Cc2c[nH]c3ccccc23)C(C(=O)NC2CCCCC2)c2cccs2)cc1 (stereo unspecified),32,-1,-11,.,2,0
COc1cccc(C2CC(c3ccccc3)n3ncnc3N2)c1 (stereo unspecified),-82,-4,-5,.,-77*,0
Cc1ccc(OCc2cc(C(=O)N(C)CCc3nc4ccccc4[nH]3)no2)cc1C,-87,.,.,.,-88*,.
O=C(CCc1cn(Cc2ccc(F)cc2)c2ccccc12)N1CCOCC1,26,.,.,.,13,.
COC(=O)C1=C(C(=O)OC)[C@@H]2N(C)c3ccc(OC)cc3[C@@]23C[C@@H](C(=O)OC)N(C(=O)c2cccs2)C3=N1,-19,.,.,.,-2,.
Cc1ccc(CCNC(=O)Cn2cccc2)cc1,52*,1,-2,-34,25,0
Cc1ccc(-c2cc(C(=O)NCc3ccco3)no2)cc1,37,4,-8,17,23,0
CC(C)(C)c1ccc(NC(=S)NCc2cccs2)cc1,145*,2,0,.,105,0
O=C(Nc1nc2cc3c(cc2s1)OCCO3)C1=COCCO1,-75,1,-2,4,-66*,.
O=C(Nc1ccc2c(c1)CCC2)c1ccc(Cl)nc1,26,1,-1,-16,16,0
CCc1ccc(N2C(=O)CC(NNc3nc4ccccc4s3)C2=O)cc1 (stereo unspecified),220*,-1,6,4,162,0
SMILES,HSF1 activator,S1P4 agonist,S1P4 antag,S1P3 antagonist,HSF1 inh,Hsp70 act
Cc1ccc(CN2C(=O)C(C)Oc3ccccc32)cc1 (stereo unspecified),-7,-1,9,-2,-6,0
O=C(CSc1ccccc1)NCCc1ccc(F)cc1,-5,.,.,.,-10,.
O=C(c1ccc2c(Cl)c3c(nc2c1)CCCC3)N1CCN(c2ccc(F)cc2)CC1,72*,0,1,-8,56,0
Cc1cc2occ(CC(=O)NCc3cccs3)c2cc1C(C)C,62*,1,-7,2,12,0
O=C(Oc1oc(-c2ccco2)nc1C=Nc1ccccc1)c1ccco1,-2,-3,-7,.,6,0
O=C(COC(=O)C1C2CC3OC(=O)C1C3C2)Nc1ccccc1 (stereo unspecified),-15,.,.,.,1,.
COc1ccc([C@@H]2C[C@@H](c3ccccc3)Oc3c(C)ccc(C(C)C)c32)cc1,-74,.,.,.,-66*,.
CNC(=O)NC(=O)Cn1cnc2sc(-c3ccccc3)cc2c1=O,8,1,-21,7,-2,.
CCOc1ccc(NC(=O)CSCc2cnn(-c3ccccc3)c2-n2cccc2)cc1,15,-1,-19,.,-12,0
CCn1c(SCC(=O)c2cc(OC)ccc2OC)nc2c1c(=O)n(C)c(=O)n2C,.,.,.,2,.,.
C/C(CC(=O)Nc1cccc2c1CCCC2)=N\NC(=O)c1ccccc1N,57*,0,-6,.,29,0
Cn1ccnc1C1CCCCN1C(=O)c1cc(COc2ccc(F)cc2Cl)on1 (stereo unspecified),-82,5,-11,-5,-77*,0
Cc1ccc(-c2cnn(-c3cccc([N+](=O)[O-])c3)c2N)cc1,60*,0,-13,.,32,0
C(=C1/CCCC2=C1Nc1ncnn1C2c1ccccc1)/c1ccccc1 (stereo unspecified),90*,-2,20,.,53,0
CCC1CCCCN1CCCNC(=O)CSc1nc2nc(C)c(Cc3ccc(C)cc3)c(C)n2n1 (stereo unspecified),-75,.,.,.,-66*,.
CCCCc1ccc(NC(=O)CSc2nc(=O)n(CCN(CC)CC)c3c2CCC3)cc1,2,.,.,.,2,.
O=C(Nc1ccnn1C1CCN(Cc2ccccc2F)CC1)C1CCCC1,22,.,.,.,4,.
COC(=O)C1C(=O)C2=C(CC1C)NC(C)=C(C(=O)OCc1ccc(OC)cc1)C2c1ccc(C)o1 (stereo unspecified),112*,-2,12,-2,66,0
CCOC(=O)c1c(C)c(C(=O)Nc2ccc3c(c2)OCO3)c(C)n1C,71*,0,-6,19,36,0
CCc1ccc(S(=O)(=O)Nc2ccc(O)c3ccccc23)cc1,78*,.,.,.,25,.
COc1cc(OC)c(NC(=O)CCNC(=O)Cn2cnc3ccccc3c2=O)cc1Cl,51*,3,-1,-9,8,0
Cc1c(C(=O)N2CCOCC2)c(S(=O)(=O)Nc2cccc(C#N)c2)c(C)n1C,-4,.,.,.,2,.
Cc1c(/C=N/Nc2ccc(C(=O)O)cc2)c2ccccc2n1C,-65,1,3,-9,-65*,.
CCOc1cc(C(=O)NCc2ccccc2)ccc1OCC(=O)N1CCOCC1,-80,0,-22,-27,-77*,1
Clc1ccc(-c2nnc(-c3ccc(Br)o3)o2)c(Cl)c1,60*,1,-9,21,43,1
O=C(CCN1CCCC1)c1cccs1,-9,1,1,-10,6,.

# Screening data: PubChem, several laboratories
